# Substitutions are numbered along the chain they refer to; changes in the protein carry UniProt numbers. The full ranking holds about 16,000 sequences; the median of “ka relative to ugcaugu” is about 0.0091, and the highest 2% start at about 0.032. The sample as a whole holds a higher share of the highest values than the screen did.
# T1: RBFOX1 RRM (Homo sapiens, UniProt Q9NWB1 109-208)
# T1 sequence: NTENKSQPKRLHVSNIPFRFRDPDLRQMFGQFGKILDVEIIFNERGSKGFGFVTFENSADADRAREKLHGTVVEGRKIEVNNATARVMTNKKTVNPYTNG
# B1: UCAGCGA (DNA:RNA)
# RNA: GGGAGACCGGAAUUCAGAUUGUCCUCAGCGAUUAAAUCCCGUCGUAGCCACCA
# DNA 1: CAATCTGAATTCCGGTCTCCC
# DNA 2: TGGTGGCTACGACGGGATT
# B2: ACCACAA (DNA:RNA)
# RNA: B1 RNA with U25A, A27C, G28A, G30A
# DNA 1: CAATCTGAATTCCGGTCTCCC
# DNA 2: TGGTGGCTACGACGGGATT
# B3: GUCGAGG (DNA:RNA)
# RNA: B1 RNA with U25G, C26U, A27C, C29A, A31G
# DNA 1: CAATCTGAATTCCGGTCTCCC
# DNA 2: TGGTGGCTACGACGGGATT
# B4: GACCCGU (DNA:RNA)
# RNA: B1 RNA with U25G, C26A, A27C, G28C, A31U
# DNA 1: CAATCTGAATTCCGGTCTCCC
# DNA 2: TGGTGGCTACGACGGGATT
# B5: AGAUGGC (DNA:RNA)
# RNA: B1 RNA with U25A, C26G, G28U, C29G, A31C
# DNA 1: CAATCTGAATTCCGGTCTCCC
# DNA 2: TGGTGGCTACGACGGGATT
# B6: CGCUGGA (DNA:RNA)
# RNA: B1 RNA with U25C, C26G, A27C, G28U, C29G
# DNA 1: CAATCTGAATTCCGGTCTCCC
# DNA 2: TGGTGGCTACGACGGGATT
# B7: GCUAUGG (DNA:RNA)
# RNA: B1 RNA with U25G, A27U, G28A, C29U, A31G
# DNA 1: CAATCTGAATTCCGGTCTCCC
# DNA 2: TGGTGGCTACGACGGGATT
# B8: CACCGAC (DNA:RNA)
# RNA: GGGAGACCGGAAUUCAGAUUGUCCCACCGACUUAAAUCCCGUCGUAGCCACCA
# DNA 1: CAATCTGAATTCCGGTCTCCC
# DNA 2: TGGTGGCTACGACGGGATT
# B9: GGAAGCG (DNA:RNA)
# RNA: B8 RNA with C25G, A26G, C27A, C28A, A30C, C31G
# DNA 1: CAATCTGAATTCCGGTCTCCC
# DNA 2: TGGTGGCTACGACGGGATT
# B10: CUCUACU (DNA:RNA)
# RNA: B8 RNA with A26U, C28U, G29A, A30C, C31U
# DNA 1: CAATCTGAATTCCGGTCTCCC
# DNA 2: TGGTGGCTACGACGGGATT
# B11: GUCAUUG (DNA:RNA)
# RNA: B8 RNA with C25G, A26U, C28A, G29U, A30U, C31G
# DNA 1: CAATCTGAATTCCGGTCTCCC
# DNA 2: TGGTGGCTACGACGGGATT
# B12: UGGCUGC (DNA:RNA)
# RNA: B8 RNA with C25U, A26G, C27G, G29U, A30G
# DNA 1: CAATCTGAATTCCGGTCTCCC
# DNA 2: TGGTGGCTACGACGGGATT
# B13: UGGCUGA (DNA:RNA)
# RNA: B1 RNA with C26G, A27G, G28C, C29U
# DNA 1: CAATCTGAATTCCGGTCTCCC
# DNA 2: TGGTGGCTACGACGGGATT
# B14: GUCCUGA (DNA:RNA)
# RNA: B8 RNA with C25G, A26U, G29U, A30G, C31A
# DNA 1: CAATCTGAATTCCGGTCTCCC
# DNA 2: TGGTGGCTACGACGGGATT
# B15: UGAUGGC (DNA:RNA)
# RNA: B1 RNA with C26G, G28U, C29G, A31C
# DNA 1: CAATCTGAATTCCGGTCTCCC
# DNA 2: TGGTGGCTACGACGGGATT
# B16: CGGCUGC (DNA:RNA)
# RNA: B8 RNA with A26G, C27G, G29U, A30G
# DNA 1: CAATCTGAATTCCGGTCTCCC
# DNA 2: TGGTGGCTACGACGGGATT
# B17: UGAUUCG (DNA:RNA)
# RNA: B1 RNA with C26G, G28U, C29U, G30C, A31G
# DNA 1: CAATCTGAATTCCGGTCTCCC
# DNA 2: TGGTGGCTACGACGGGATT
# B18: GUGCUGA (DNA:RNA)
# RNA: B1 RNA with U25G, C26U, A27G, G28C, C29U
# DNA 1: CAATCTGAATTCCGGTCTCCC
# DNA 2: TGGTGGCTACGACGGGATT
# B19: UGCUGGC (DNA:RNA)
# RNA: B8 RNA with C25U, A26G, C28U, A30G
# DNA 1: CAATCTGAATTCCGGTCTCCC
# DNA 2: TGGTGGCTACGACGGGATT
# B20: CGGCUGA (DNA:RNA)
# RNA: B8 RNA with A26G, C27G, G29U, A30G, C31A
# DNA 1: CAATCTGAATTCCGGTCTCCC
# DNA 2: TGGTGGCTACGACGGGATT
# Biological target: T1, RBFOX1 RRM
# Assay: EMSA; HiTS-Eq, 1 nM pool, 10 min; buffer printed only for the single-RNA assays: 10 mM Tris pH 7.5, 150 mM NaCl, 3.4 mM EDTA, 0.001% NP-40, 30 C
# Conditions: tags: His6 N-terminal (pET28a); label: 5' 32P
# In short: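 A pool of RNA with 7 randomized nucleotides, 5′-radiolabelled and with DNA-annealed flanks, was equilibrated at 1 nM for 10 min in 50 µL with purified RbFox RRM, wild type or mutant, across increasing protein concentrations. Free RNA was separated by 8% native PAGE, excised, reverse-transcribed, barcoded by PCR and sequenced. Relative association constants were obtained from read-count changes of each RNA species versus the control reaction and normalised to the cognate motif.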
row,Binder,binding signal
1,B1,0.00561 KA relative to UGCAUGU
2,B2,0.00102 KA relative to UGCAUGU
3,B3,0.0114 KA relative to UGCAUGU
4,B4,0.00715 KA relative to UGCAUGU
5,B5,0.0111 KA relative to UGCAUGU
6,B6,0.00997 KA relative to UGCAUGU
7,B7,0.0134 KA relative to UGCAUGU
8,B8,0.00223 KA relative to UGCAUGU
9,B9,0.0177 KA relative to UGCAUGU
10,B10,0.00629 KA relative to UGCAUGU
11,B11,0.0126 KA relative to UGCAUGU
12,B12,0.0373 KA relative to UGCAUGU
13,B13,0.036 KA relative to UGCAUGU
14,B14,0.0213 KA relative to UGCAUGU
15,B15,0.0129 KA relative to UGCAUGU
16,B16,0.018 KA relative to UGCAUGU
17,B17,0.0228 KA relative to UGCAUGU
18,B18,0.0323 KA relative to UGCAUGU
19,B19,0.0238 KA relative to UGCAUGU
20,B20,0.022 KA relative to UGCAUGU

# Reference: paper PMC9911399, “Two distinct binding modes provide the RNA-binding protein RbFox with extraordinary sequence specificity”
